Screens (PubChem)
Rows were chosen to be rich in hits. Some 12% of all compounds tested hit in one or more screens of this group.
Shiga toxin inh = blocks Shiga toxin action in Vero cells; Vero cells, Shiga toxin protein synthesis inhibition reporter; inhibition, % at 38.7 µM; hit rate 9.2% among 290,000; AID 2315; in the data active = inhibition mostly above about 28%, no sharp cut-off; inactive = mostly below about 43%; note: 0% is about no effect
Sm TGR inh = inhibitors of Schistosoma mansoni thioredoxin glutathione reductase; Q962Y6; hit rate 3% among 360,000; purified TGR, DTNB reduction, TNB absorbance 405 nm; Potency, µM (top dose mostly 114 µM), for inactives: top-dose activity change, negative = inhibition, actives largely listed as inhibitors; AID 485364; active = well fitted inhibition curve with a large enough effect; inconclusive = small, poorly fitted or top-dose-only effect; inactive = no such curve, though single readings can be large or run the other way; note: potency is the fitted concentration of half-maximal effect; % is set by controls: 0 for no effect and ±100 for the full control effect; nearly all actives have a fitted effect of over 60% in size
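TGR 20 nM + NADPH 100 uM (dispensed conc.), cpd preinc 15 min RT; start with NADPH (500 uM addition) then DTNB (15 mM addition). Kinetic TNB absorbance, 405 nm filter. Four-parameter Hill fit across titration.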
FMDV inh = blocks foot and mouth disease virus. hit rate 1.2% among 410,000. Potency, µM (titrated, usually from 57.9 µM), for inactives: at the highest dose activity change, negative = inhibition, actives largely listed as inhibitors. AID 1159524. FMDV antiviral cell-based qHTS; calls by dose curve; tested in HEK293T cells; note: read-out not given here; potency is the fitted concentration of half-maximal effect; % is set by controls: 0 for no effect and ±100 for the full control effect; nearly all actives have a fitted effect of over 45% in size
Cycloheximide cs = counter-screen hit for Shiga toxin inhibitors, cycloheximide; hit rate 12% among 300,000; cell reporter, cycloheximide protein synthesis inhibition counterscreen; max response, %; AID 2314; in the data active = max response mostly above about 13%, no sharp cut-off; inactive = mostly below about 14%; note: read at 38.3 µM for the half of the compounds with a filed dose; 0% is about no effect
* hit, by the source's call; ? = inconclusive; . = no result given; + = active, no number; [ ] = another dose, or the depositor's remark.

SMILES | Shiga toxin inh | Sm TGR inh | FMDV inh | Cycloheximide cs
Cc1cccc(CN2CC34CCC(CC3S2(=O)=O)O4)c1 (stereo unspecified) | 10 | . | . | 9
O=C(Nc1ccnc(=O)[nH]1)c1sc2ccccc2c1Cl | -6 | -6% | 14% | -1
O=C(Nc1ccc(F)c(Cl)c1)C1CCCN(c2ncnc3onc(-c4ccc(F)cc4)c23)C1 (stereo unspecified) | . | 50µM* | -9% | .
O=C(Nc1cccnc1Cl)c1ccc(Cl)cc1 | 70* | -16% | 36% | 36*
CCOc1ccccc1NC(=O)C1=C(C)Nc2ncnn2C1c1ccccn1 (stereo unspecified) | . | -2% | 7% | .
c1ccc(COc2cccc(CN3CCc4ccccc4C3)c2)cc1 | 105* | 9% | -4% | 41*
CC(C)(C)[C@@H]1C=C(C(=O)Nc2ccccc2)O[C@H](OCc2ccc(CO)cc2)C1 | 50 | 2% | -7% | 26*
CC(=O)c1ccc(N/N=C2/CCCNC2=O)cc1 | 45 | -3% | -19% | 22*
COc1ccc2c(c1OC)C(=O)N(c1cccc(C)c1)C2=O | 56 | 8% | 35% | 43*
O=C(Nc1ccc(F)cc1)/C(Cl)=C/c1ccccc1 | 62* | -1% | 0% | 40*
CCN(Cc1ccc(OC)c(F)c1)C(=O)c1cc2ccccc2o1 | 9 | -12% | 22% | 18*
COc1ccc(OC)c(-c2cc(C3CCN(c4ncccc4[N+](=O)[O-])CC3)[nH]n2)c1 | 5 | -2% | ? | 4
CN1C(=O)CSc2ccc(NC(=O)N3CCN(c4ccccn4)CC3)cc21 | 4 | -15% | ? | -4
Cc1ccc(C(=O)Nc2cccc(-c3cn4ccccc4n3)c2)cc1 | 81* | 2% | 7% | 41*
Cc1cc(C(=O)NC2=NCCS2)cs1 | 66* | 0% | -9% | 41*
COc1ccc2c(c1)c1c(c(=O)n(Cc3ccccc3)c(=O)n1Cc1ccccc1)n2C | . | 1% | -19% | .
S=C(Nc1ccc(CN2CCCCC2)cc1)Nc1cccc(Cl)c1Cl | -10 | 25µM* | -3% | 1
CSc1nn(Cc2ccc(F)cc2)c(N(C(C)=O)C(C)=O)c1S(=O)(=O)c1ccccc1 | . | -35% | 11% | .
O=C(Nc1cccnc1)c1ccc(F)cc1 | -8 | 1% | 21% | -3
CCOc1cc2c(cc1OCC)C(c1c(F)cccc1Cl)CC(=O)N2 (stereo unspecified) | . | -1% | -21% | .
CCOC(=O)C1=C(O)c2ccccc2C(=O)/C1=C\c1ccc(CC)cc1 | 58* | 4.5µM* | ? | 31*
COC(=O)c1cnc(SCc2ccc(C)cc2)n1C | 44 | 9% | 18% | 32*
Cn1c(=O)c(C(=O)COC(=O)c2cc(-c3ccco3)nc3ccccc23)c(N)n(Cc2ccccc2)c1=O | 29 | 3.2µM* | . | -1
COc1ccccc1OCc1ccc(C(=O)Nc2cc(OC)c(OC)c(OC)c2)o1 | -5 | 12% | -25% | -4
CN(C)S(=O)(=O)c1ccc2c(c1)c(=O)c(C(=O)N1CCN(c3cccc(Cl)c3)CC1)cn2C | . | -2% | -4% | .
SMILES | Shiga toxin inh | Sm TGR inh | FMDV inh | Cycloheximide cs
Cc1nc2c(-c3ccc(F)cc3)c(C)nn2c(N2CCOCC2)c1C | 18 | 4% | -30% | 3
Nc1nc(CSc2ccccn2)nc(Nc2ccccc2)n1 | 70* | -4% | 30% | 33*
Cc1ccc(NC(=O)CN2C(=O)C(c3ccc(C(C)(C)C)cc3)=NC2(C)C)cc1 | . | -3% | -4% | .
CCC1Oc2ccc(C)cc2N(CC(=O)N2CCN(c3ccccc3OC)CC2)C1=O (stereo unspecified) | . | -8% | -19% | .
O=C(N/N=C/c1cccc(F)c1)c1c(O)c2c([nH]c1=O)CCCC2 | 36* | -5% | 0% | 26*
CC(C)(C)OC(=O)N1CCC(c2c(C(=O)Nc3ccc4c(c3)OCCO4)cnn2-c2ccccc2)CC1 | . | -2% | -29% | .
O=C(COc1ccccc1F)Nc1ccc2nc(SCC(=O)N3CCOCC3)sc2c1 | . | -2% | ? | .
COc1ccc(C(=O)NN=C2CCCC2)cc1OC | -2 | -2% | -2% | -2
CC1CCN(S(=O)(=O)c2ccc3c(c2)N(CC(=O)NCc2ccccc2)C(=O)CO3)CC1 | . | 4% | ? | .
CC(NC(=O)c1ccc(CS(=O)(=O)c2cccc(C(F)(F)F)c2)o1)c1ccc2c(c1)OCCO2 (stereo unspecified) | -7 | 7% | -25% | -3
CC(=O)c1cccc(NC(=O)c2noc3c2CCc2ccccc2-3)c1 | 66* | -2% | 75% | 35*
Cc1ccc(N/N=C(\C#N)C(N)=S)c(C)c1 | 41 | ? | -13% | 13*
CCOC(=O)N1CCc2c(sc(NCc3cccs3)c2C(=O)Nc2cc(Cl)ccc2OC)C1 | . | -34% | 3% | .
COc1ccccc1-c1cc(C(=O)N2CCN(c3ccc(F)cc3)CC2)no1 | 36 | 0% | 13% | 1
COc1ccc(C(=O)Nc2nnc(S(=O)(=O)N3CCCc4ccccc43)s2)cc1 | . | -10% | 43% | .
CCc1nnc(NC(=O)CSc2nnc(-c3ccccc3O)o2)s1 | 92* | 9% | 5% | 34*
CN(Cc1nccn1C)C(=O)CC1C(=O)NCCN1Cc1cccc(Oc2ccccc2)c1 (stereo unspecified) | -6 | -29% | -2% | -3
C=CC(=O)c1ccc(CCCCCC)cc1 | 26 | . | . | 6
NC(=O)c1c(NC(=O)CN2CCOCC2)sc2c1CCC2 | -6 | 35µM* | -21% | 7
Cc1ccccc1COC(=O)c1nn(-c2ccccc2)nc1N | 54* | -1% | 8% | 32*
Cc1cc(Br)ccc1NC(=O)c1ccco1 | . | 7% | 46% | 13
COc1cc(CNCc2ccccn2)ccc1OCc1ccc(Cl)cc1Cl | -7 | 11% | ? | -4
Oc1c(C=NCc2ccncc2)sc2ccccc12 | 84* | -8% | 52% | 47*
Cc1ccnc(Nc2nc(-c3sc(C)nc3C)cs2)c1 | . | . | -9% | .
COc1ccc(C(=O)Cc2ccc3c(c2)OCO3)c(O)c1 | + | -1% | 18% | 101*
SMILES | Shiga toxin inh | Sm TGR inh | FMDV inh | Cycloheximide cs
Cc1noc(C)c1C(=O)Nc1ccc(F)c(F)c1 | -22 | 0% | -14% | -4
CCCCCCCCCCCCCCCCCCc1ccc(C(=O)/C=C/C(=O)O)cc1 | . | . | -6% | .
CC(=O)Nc1ccc(OS(=O)(=O)O)cc1 | -5 | . | . | -5
Cc1cccc2[nH]c3c(N4CC=C(c5ccc(F)cc5)CC4)ncnc3c12 | -4 | 11% | 40µM* | 2
CC(=O)N1CCCc2cc(S(=O)(=O)N3CCC(C(=O)NCCC(C)C)CC3)ccc21 | . | 1% | -3% | .
Oc1ccc(COCc2ccc(F)cc2)c2cccnc12 | . | 35µM* | . | .
COc1ccc2nc(NC(=O)C3CCCO3)sc2c1 (stereo unspecified) | 101* | -20% | 5% | 65*
Cc1ccc(C)c(NC(=O)Cn2cnc3nc4c(cc3c2=O)CCCC4)c1 | . | -11% | -29% | .
Cc1cccc(NC(=S)Nc2cccc3ccccc23)c1 | 95* | 0% | 25% | 32*
